Reference: PubChem BioAssay
Activity calls are given as the source filed them. Unless noted, no rule for the calls is given here.

Assay: inhibition of PAO1 biofilm formation – strain PAO1, LB-PBS medium, absorbance 600 nm, primary screen (AID 1176)
Settings: P. aeruginosa PAO1 growth/biofilm, A600, 12 h; higher = more signal
Also: test concentration not given here.

With `CCN(CC)c1ccc(N2CC=CC34O[C@@H]5C=CCCOC(=O)C5[C@H]3C(=O)N(CCO)[C@@H]4C2=O)cc1` (some centres not stated) as the molecule, how does the z-score read?
The z-score was 0.469 (inactive).

Which z-score does the source give for `CN1C=C(C(=O)OCCS(C)(=O)=O)C(C(=O)OCCS(C)(=O)=O)=CC(c2ccc(CO)cc2)=CC1c1cccs1` (configuration not stated) here?
Its z-score is -0.566 (inactive).

Which z-score does the source give for `C=C(C)C1CCC(C(O)C2C=CC3C(=O)N(C)C(=O)C3N2Nc2cc(OC)c(OC)c(OC)c2)CC1` (configuration not stated) here?
Its z-score is 0.971 (inactive).

With `O=C1NC(=O)C2C1C=CC(C(O)c1ccccn1)N2Nc1ccc(Cl)cc1Cl` (configuration not stated) as the molecule, how does the z-score read?
The z-score was 0.931 (inactive).

For `CCCCC=C[C@@H](NC(=O)c1ccccc1)c1ccccc1`, which z-score is on record?
Its z-score is 1.43 (inactive).

For `C=C(C(=O)CC[C@H](OC(=O)c1ccccc1-c1ccccc1C(=O)O)c1ccccc1OCCO)C(C)C`, which z-score is on record?
Its z-score is 0.108 (inactive).

With `COCCOC(=O)N1C(=O)[C@@]2(c3cc(C#CCC(C(=O)OC)C(=O)OC)ccc31)[C@H](c1ccc(O)cc1)N1[C@H](c3ccccc3)[C@H](c3ccccc3)OC(=O)[C@H]1[C@@H]2C(=O)NC[C@H](O)c1ccccc1` as the molecule, how does the z-score read?
The z-score was -0.489 (inactive).

For `[N-]=[N+]=NCc1ccccc1[C@@H]1OC(c2ccc(OCCCO)cc2)=N[C@]1(Cc1ccccc1N=[N+]=[N-])C(=O)NCCN1CCOCC1`, which z-score is on record?
Its z-score is 0.385 (inactive).

With `CN1C(=O)C2C=CC(C(O)c3ccc(I)cc3)N(Nc3ccccc3)C2C1=O` (configuration not stated) as the molecule, how does the z-score read?
The z-score was 0.683 (inactive).

With `[N-]=[N+]=NCc1ccccc1[C@@H]1OC(c2ccc(OCCCO)cc2)=N[C@]1(Cc1ccccc1)C(=O)NCCN1CCOCC1` as the molecule, how does the z-score read?
The z-score was -0.279 (inactive).

With `CC1(C)C(=O)C(c2ccccc2)=C2CN3C(=O)N(CCc4ccccc4)C(=O)C3(Cc3ccc(C(F)(F)F)cc3)C=C21` (configuration not stated) as the molecule, how does the z-score read?
Its z-score is 0.0539 (inactive).

For `O=C1N(CCS(=O)(=O)c2ccccc2)Cc2ccccc2[C@@H]2OC(c3ccc(OCCCO)cc3)=N[C@]12CCS(=O)(=O)c1ccccc1`, which z-score is on record?
Its z-score is 1.71 (inactive).

For `CCOC(=O)C[C@H]1[C@H](OC(=O)c2cc3ccccc3oc2=O)[C@@H](NC(=O)c2ccc3ccccc3c2)c2cc(OCCCO)ccc2N1C(=O)Cc1ccc(OC)cc1`, which z-score is on record?
Its z-score is -0.304 (inactive).

Which z-score does the source give for `CC(C)OC(=O)CC(=O)CC(O)c1ccc([N+](=O)[O-])cc1` (configuration not stated) here?
The z-score was -0.088 (inactive).

Which z-score does the source give for `CO[C@H]1O[C@H](CO)[C@@H](OC(=O)CCc2ccccc2)[C@H](OC(=O)c2cc3ccccc3[nH]2)[C@H]1OC(=O)c1cc2ccccc2[nH]1` here?
The z-score was 1.38 (inactive).

Which z-score does the source give for `C=CCNC(=O)[C@@H]1[C@H]2C(=O)O[C@H](c3ccccc3)[C@H](c3ccccc3)N2[C@H](c2ccc(OCCO)cc2)[C@@]12C(=O)N(C(=O)OCCOC)c1ccc(C#CCCO)cc12` here?
Its z-score is 2.16 (inactive).

With `COCCOC(=O)N1C(=O)[C@@]2(c3cc(C#CCCO)ccc31)[C@H](C(=O)N1CCCCCCC1)[C@H]1C(=O)O[C@H](c3ccccc3)[C@H](c3ccccc3)N1[C@@H]2c1ccccc1OCCO` as the molecule, how does the z-score read?
Its z-score is 0.898 (inactive).

Which z-score does the source give for `COC(=O)[C@@]1(Cc2ccc(F)cc2)[C@H]2c3cc(C(=O)N4CCCC4)n(C)c3C[C@H]2CN1C(=O)c1ccccc1` here?
Its z-score is 0.523 (inactive).

For `COC(=O)[C@@]1(Cc2ccc(F)cc2)[C@H]2c3cc(C(=O)N(C)C)n(Cc4ccc(O)c(OC)c4)c3C[C@H]2CN1C(=O)c1ccccc1`, which z-score is on record?
The z-score was 1.72 (inactive).

For `C=CCC(OC(C)=O)[C@@H]1[C@@H](N(Cc2ccc(-c3cccc(C(F)(F)F)c3)o2)C(=O)c2ccc(C)cc2)c2cc(OCCCO)ccc2N1C(=O)Cc1ccc(OC)cc1` (some centres not stated), which z-score is on record?
The z-score was -0.194 (inactive).

Which z-score does the source give for `CN(C)CCCCNC(=O)[C@H]1C[C@H]2C(=O)N[C@@H](CCCC[N+](C)(C)C)C(=O)N2[C@H]1c1ccc(O)cc1` here?
The z-score was -1.16 (inactive).

Which z-score does the source give for `CCOC(=O)C1=C[C@@H](c2ccccc2)N(S(=O)(=O)c2ccc(C)cc2)[C@H]1c1ccccc1` here?
The z-score was 0.878 (inactive).

With `C=CC[C@H](OC(=O)Nc1ccc(SC)cc1)c1ccc(OCCO)cc1` as the molecule, how does the z-score read?
Its z-score is 0.119 (inactive).

Which z-score does the source give for `O=C(O)[C@H]1C[C@H]2C(=O)N[C@@H](Cc3ccccc3)C(=O)N2[C@H]1c1cccc(OCCO)c1` here?
Its z-score is -0.295 (inactive).

With `CN(C)C(=O)[C@]1(CCS(=O)(=O)c2ccccc2)N=C(c2ccc(OCCCO)cc2)O[C@@H]1c1ccccc1` as the molecule, how does the z-score read?
The z-score was -0.484 (inactive).

For `CCOC(=O)C1=C[C@@H](C(C)(C)C)N(S(=O)(=O)c2ccc(C)cc2)[C@H]1c1ccc(C)cc1`, which z-score is on record?
The z-score was 0.148 (inactive).

Assay: growth modulation of vineyard yeast isolate – strain RM11-1a, OD600, basal, 24 h, primary screen (AID 1177);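 also: cultures grown under basal conditions with no added stressor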
Settings: S. cerevisiae RM11-1a growth, OD600, 24 h; higher = more signal, called active from +8 up or from −8 down

With `[N-]=[N+]=Nc1ccccc1C[C@]1(C(=O)NCc2ccccc2)COC(c2ccc(OCCCO)cc2)=N1` as the molecule, how does the z-score read?
Its z-score is 2.15 (inactive).

Which z-score does the source give for `C=CCNC(=O)[C@H]1[C@@H]2C(=O)O[C@@H](c3ccccc3)[C@@H](c3ccccc3)N2[C@@H](c2ccc(OCCO)cc2)[C@]12C(=O)Nc1ccc(C#CCNC(N)=O)cc12` here?
The z-score was 3.25 (inactive).

Which z-score does the source give for `CCOC(=O)C[C@H]1[C@H](OC(=O)c2ccccc2-c2ccccc2)[C@@H](NC(=O)c2ccc3ccccc3n2)c2cc(OCCCO)ccc2N1C(=O)c1ccccc1` here?
Its z-score is 1.01 (inactive).

For `C[C@@H]1ON(c2ccc(I)cc2)[C@H](c2ccc(OC(=O)OC(C)(C)C)cc2)[C@H]1C(=O)N1C(=O)OC[C@H]1Cc1ccccc1`, which z-score is on record?
The z-score was 0.61 (inactive).

With `CN1C(=O)[C@@H]2[C@@H](CC(COc3ccccc3)=C([C@H](O)CCc3ccccc3)[C@@H]2CO)C1=O` as the molecule, how does the z-score read?
The z-score was -0.136 (inactive).

With `NC(=O)N1C(=O)C2C(C1=O)C1C=C(CCCO)C2C(C2CC2)N1Cc1cccc(OC(F)(F)F)c1` (configuration not stated) as the molecule, how does the z-score read?
The z-score was -0.0011 (inactive).

For `O=C(N1CCOCC1)[C@@]1(CCS(=O)(=O)c2ccccc2)N=C(c2ccc(OCCCO)cc2)O[C@H]1c1ccccc1`, which z-score is on record?
The z-score was 0.0235 (inactive).

Which z-score does the source give for `C=C(COC)C(=O)CC[C@H](OC(C)=O)c1ccc(OCCO)cc1` here?
Its z-score is -0.83 (inactive).

With `COc1ccc(C(O)C2C=CC3C(=O)N(c4ccccc4)C(=O)C3N2Nc2ccccc2)cc1` (configuration not stated) as the molecule, how does the z-score read?
Its z-score is -0.0179 (inactive).

For `O=C1C2C=CC(C(O)C=Cc3ccc([N+](=O)[O-])cc3)N(Nc3ccccc3)C2C(=O)N1c1ccccc1` (configuration not stated), which z-score is on record?
The z-score was -0.0358 (inactive).

With `CCN(CC)c1ccc(N2CC=CC34O[C@@H]5C=CCCOC(=O)C5[C@H]3C(=O)N(CCO)[C@@H]4C2=O)cc1` (some centres not stated) as the molecule, how does the z-score read?
Its z-score is -0.106 (inactive).

For `CN1C=C(C(=O)OCCS(C)(=O)=O)C(C(=O)OCCS(C)(=O)=O)=CC(c2ccc(CO)cc2)=CC1c1cccs1` (configuration not stated), which z-score is on record?
Its z-score is -0.363 (inactive).

Which z-score does the source give for `C=C(C)C1CCC(C(O)C2C=CC3C(=O)N(C)C(=O)C3N2Nc2cc(OC)c(OC)c(OC)c2)CC1` (configuration not stated) here?
The z-score was 0.065 (inactive).

Which z-score does the source give for `O=C1NC(=O)C2C1C=CC(C(O)c1ccccn1)N2Nc1ccc(Cl)cc1Cl` (configuration not stated) here?
The z-score was 0.351 (inactive).

For `CCCCC=C[C@@H](NC(=O)c1ccccc1)c1ccccc1`, which z-score is on record?
The z-score was 0.0455 (inactive).

With `C=C(C(=O)CC[C@H](OC(=O)c1ccccc1-c1ccccc1C(=O)O)c1ccccc1OCCO)C(C)C` as the molecule, how does the z-score read?
The z-score was -0.0722 (inactive).

Which z-score does the source give for `COCCOC(=O)N1C(=O)[C@@]2(c3cc(C#CCC(C(=O)OC)C(=O)OC)ccc31)[C@H](c1ccc(O)cc1)N1[C@H](c3ccccc3)[C@H](c3ccccc3)OC(=O)[C@H]1[C@@H]2C(=O)NC[C@H](O)c1ccccc1` here?
Its z-score is 0.592 (inactive).

For `[N-]=[N+]=NCc1ccccc1[C@@H]1OC(c2ccc(OCCCO)cc2)=N[C@]1(Cc1ccccc1N=[N+]=[N-])C(=O)NCCN1CCOCC1`, which z-score is on record?
Its z-score is -0.186 (inactive).

For `CN1C(=O)C2C=CC(C(O)c3ccc(I)cc3)N(Nc3ccccc3)C2C1=O` (configuration not stated), which z-score is on record?
The z-score was -0.0359 (inactive).

Which z-score does the source give for `[N-]=[N+]=NCc1ccccc1[C@@H]1OC(c2ccc(OCCCO)cc2)=N[C@]1(Cc1ccccc1)C(=O)NCCN1CCOCC1` here?
Its z-score is 1.89 (inactive).

With `CC1(C)C(=O)C(c2ccccc2)=C2CN3C(=O)N(CCc4ccccc4)C(=O)C3(Cc3ccc(C(F)(F)F)cc3)C=C21` (configuration not stated) as the molecule, how does the z-score read?
Its z-score is 1.9 (inactive).

With `O=C1N(CCS(=O)(=O)c2ccccc2)Cc2ccccc2[C@@H]2OC(c3ccc(OCCCO)cc3)=N[C@]12CCS(=O)(=O)c1ccccc1` as the molecule, how does the z-score read?
Its z-score is 2.85 (inactive).

With `CCOC(=O)C[C@H]1[C@H](OC(=O)c2cc3ccccc3oc2=O)[C@@H](NC(=O)c2ccc3ccccc3c2)c2cc(OCCCO)ccc2N1C(=O)Cc1ccc(OC)cc1` as the molecule, how does the z-score read?
The z-score was 0.0085 (inactive).

For `CC(C)OC(=O)CC(=O)CC(O)c1ccc([N+](=O)[O-])cc1` (configuration not stated), which z-score is on record?
Its z-score is 0.0857 (inactive).

Which z-score does the source give for `CO[C@H]1O[C@H](CO)[C@@H](OC(=O)CCc2ccccc2)[C@H](OC(=O)c2cc3ccccc3[nH]2)[C@H]1OC(=O)c1cc2ccccc2[nH]1` here?
Its z-score is 0.033 (inactive).

With `C=CCNC(=O)[C@@H]1[C@H]2C(=O)O[C@H](c3ccccc3)[C@H](c3ccccc3)N2[C@H](c2ccc(OCCO)cc2)[C@@]12C(=O)N(C(=O)OCCOC)c1ccc(C#CCCO)cc12` as the molecule, how does the z-score read?
Its z-score is 1.55 (inactive).

With `COCCOC(=O)N1C(=O)[C@@]2(c3cc(C#CCCO)ccc31)[C@H](C(=O)N1CCCCCCC1)[C@H]1C(=O)O[C@H](c3ccccc3)[C@H](c3ccccc3)N1[C@@H]2c1ccccc1OCCO` as the molecule, how does the z-score read?
Its z-score is 0.881 (inactive).

With `COC(=O)[C@@]1(Cc2ccc(F)cc2)[C@H]2c3cc(C(=O)N4CCCC4)n(C)c3C[C@H]2CN1C(=O)c1ccccc1` as the molecule, how does the z-score read?
Its z-score is 0.309 (inactive).

With `COC(=O)[C@@]1(Cc2ccc(F)cc2)[C@H]2c3cc(C(=O)N(C)C)n(Cc4ccc(O)c(OC)c4)c3C[C@H]2CN1C(=O)c1ccccc1` as the molecule, how does the z-score read?
The z-score was 0.301 (inactive).

For `C=CCC(OC(C)=O)[C@@H]1[C@@H](N(Cc2ccc(-c3cccc(C(F)(F)F)c3)o2)C(=O)c2ccc(C)cc2)c2cc(OCCCO)ccc2N1C(=O)Cc1ccc(OC)cc1` (some centres not stated), which z-score is on record?
The z-score was 0.74 (inactive).

With `CN(C)CCCCNC(=O)[C@H]1C[C@H]2C(=O)N[C@@H](CCCC[N+](C)(C)C)C(=O)N2[C@H]1c1ccc(O)cc1` as the molecule, how does the z-score read?
Its z-score is -1.11 (inactive).
